# According to paper PMC9838217, “Structure of SALL4 zinc finger domain reveals link between AT-rich DNA binding and Okihiro syndrome”:
# Where a chain is given by its changes, count along the chain named.
# Target: T1, SALL4 ZFC4 WT (HT-SELEX) (Mus musculus, UniProt Q8BX22 870-940)
# T1 sequence: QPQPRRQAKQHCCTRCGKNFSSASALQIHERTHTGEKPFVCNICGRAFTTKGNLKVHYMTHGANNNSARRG
# Assay: HT-SELEX; high values mean tight binding
# Settings: protein: recombinant; vector His6-GST; dsDNA, one strand shown
# In short: (§1)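 Each canonical k-mer's binding signal is its read fraction expressed as fold change over the initial random library. Reads came from MiSeq sequencing, scanned for 6-mers, after up to 6 triplicate cycles in which purified recombinant mouse SALL4 zinc finger cluster 4 (residues 870–940, 1 µg) bound library DNA (1.5 µg first cycle, 200 ng later) in 100 µl of 10 mM Tris–HCl pH 7.5, 50 mM NaCl, poly(dI-dC), DTT for 10 min at room temperature. Complexes were then Ni2+ bead-captured, washed, PCR-amplified and reselected.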
row,Sequence,binding signal [fold-change vs cycle 0]
1,ACCATC,0.858 ± 0.0322
2,CCGTAA,0.687 ± 0.0267
3,CTAAGA,1.36 ± 0.0387
4,ACATCA,1.32 ± 0.0619
5,CTTAAC,1.38 ± 0.0537
6,AATCAA,2.03 ± 0.0966
7,GAGTAC,0.903 ± 0.0224
8,CTTATA,2.43 ± 0.156
9,ATATCG,1.31 ± 0.0501
10,ATACCG,0.646 ± 0.0192
11,CTGACC,0.426 ± 0.0325
12,GCTTAA,1.02 ± 0.0584
13,ATTATA,4.99 ± 0.594
14,AAACCA,1.14 ± 0.0582
15,CTTAGC,0.73 ± 0.019
16,GACCTA,0.743 ± 0.0147
17,TACCGA,0.689 ± 0.0125
18,CCTAAA,1.13 ± 0.0805
19,CAAACG,0.563 ± 0.00697
20,CAACTC,0.778 ± 0.0269

row,Sequence,binding signal [fold-change vs cycle 0]
1,AAACTA,1.88 ± 0.106
2,CAGAGC,0.315 ± 0.0109
3,ACCAAC,0.731 ± 0.0183
4,CTTGAC,0.777 ± 0.0347
5,ATACTC,1.45 ± 0.0421
6,AAGAAA,2.03 ± 0.13
7,AGTTCC,0.848 ± 0.0309
8,AACAAT,2.06 ± 0.132
9,GCTTCC,0.35 ± 0.00821
10,AGACGG,0.342 ± 0.0181
11,AAACCC,0.691 ± 0.0592
12,ACGATA,1.28 ± 0.0502
13,AACAAA,1.75 ± 0.107
14,CTCAAG,0.858 ± 0.0354
15,CACAAC,0.647 ± 0.0332
16,AAGATC,1.25 ± 0.0866
17,CAATCC,0.816 ± 0.0436
18,AAAGTG,1.1 ± 0.0306
19,ACCAAA,1.09 ± 0.0301
20,TATCGA,1.23 ± 0.0345

# Target: T2, SALL4 ZFC4 R900W (HT-SELEX) (Mus musculus, UniProt Q8BX22 870-940, R900W)
# T2 sequence: T1 sequence with R31W
# Assay: HT-SELEX; high values mean tight binding
# Settings: protein: recombinant; vector His6-GST; dsDNA, one strand shown
# In short: as §1
row,Sequence,binding signal [fold-change vs cycle 0]
1,ACCATC,0.944 ± 0.0334
2,CCGTAA,0.78 ± 0.0395
3,CTAAGA,1.51 ± 0.0736
4,ACATCA,1.42 ± 0.0539
5,CTTAAC,1.58 ± 0.0426
6,AATCAA,2 ± 0.106
7,GAGTAC,0.992 ± 0.045
8,CTTATA,2.09 ± 0.123
9,ATATCG,1.15 ± 0.0369
10,ATACCG,0.699 ± 0.038
11,CTGACC,0.52 ± 0.0363
12,GCTTAA,1.15 ± 0.0607
13,ATTATA,2.65 ± 0.265
14,AAACCA,1.23 ± 0.0362
15,CTTAGC,0.843 ± 0.0192
16,GACCTA,0.857 ± 0.0141
17,TACCGA,0.749 ± 0.0345
18,CCTAAA,1.27 ± 0.0327
19,CAAACG,0.704 ± 0.014
20,CAACTC,0.92 ± 0.0298

row,Sequence,binding signal [fold-change vs cycle 0]
1,AAACTA,1.85 ± 0.13
2,CAGAGC,0.382 ± 0.0231
3,ACCAAC,0.8162 ± 0.00324
4,CTTGAC,0.934 ± 0.0128
5,ATACTC,1.5 ± 0.0712
6,AAGAAA,2.08 ± 0.193
7,AGTTCC,0.972 ± 0.0535
8,AACAAT,1.95 ± 0.114
9,GCTTCC,0.454 ± 0.0368
10,AGACGG,0.409 ± 0.00782
11,AAACCC,0.77 ± 0.0294
12,ACGATA,1.3 ± 0.0452
13,AACAAA,1.8 ± 0.139
14,CTCAAG,1.02 ± 0.032
15,CACAAC,0.72 ± 0.018
16,AAGATC,1.42 ± 0.0452
17,CAATCC,0.939 ± 0.0312
18,AAAGTG,1.23 ± 0.0192
19,ACCAAA,1.17 ± 0.0218
20,TATCGA,1.2 ± 0.0508

# Target: T3, SALL4 ZFC4 G921D (HT-SELEX) (Mus musculus, UniProt Q8BX22 870-940, G921D)
# T3 sequence: T1 sequence with G52D
# Assay: HT-SELEX; high values mean tight binding
# Settings: protein: recombinant; vector His6-GST; dsDNA, one strand shown
# In short: as §1
row,Sequence,binding signal [fold-change vs cycle 0]
1,ACCATC,0.994 ± 0.0236
2,CCGTAA,0.825 ± 0.0254
3,CTAAGA,1.42 ± 0.0981
4,ACATCA,1.37 ± 0.0921
5,CTTAAC,1.42 ± 0.0747
6,AATCAA,1.81 ± 0.125
7,GAGTAC,1.04 ± 0.0172
8,CTTATA,1.82 ± 0.197
9,ATATCG,1.194 ± 0.00992
10,ATACCG,0.799 ± 0.0271
11,CTGACC,0.621 ± 0.0521
12,GCTTAA,1.12 ± 0.048
13,ATTATA,2.25 ± 0.311
14,AAACCA,1.24 ± 0.0488
15,CTTAGC,0.8905 ± 0.00272
16,GACCTA,0.926 ± 0.0368
17,TACCGA,0.837 ± 0.0299
18,CCTAAA,1.18 ± 0.0527
19,CAAACG,0.777 ± 0.055
20,CAACTC,0.994 ± 0.018

row,Sequence,binding signal [fold-change vs cycle 0]
1,AAACTA,1.68 ± 0.169
2,CAGAGC,0.524 ± 0.0543
3,ACCAAC,0.883 ± 0.0212
4,CTTGAC,0.981 ± 0.0363
5,ATACTC,1.44 ± 0.097
6,AAGAAA,1.78 ± 0.233
7,AGTTCC,0.98 ± 0.0319
8,AACAAT,1.79 ± 0.145
9,GCTTCC,0.567 ± 0.0502
10,AGACGG,0.522 ± 0.0641
11,AAACCC,0.845 ± 0.0633
12,ACGATA,1.26 ± 0.0543
13,AACAAA,1.64 ± 0.143
14,CTCAAG,1.04 ± 0.0506
15,CACAAC,0.828 ± 0.0337
16,AAGATC,1.44 ± 0.0439
17,CAATCC,0.973 ± 0.0236
18,AAAGTG,1.22 ± 0.0345
19,ACCAAA,1.18 ± 0.044
20,TATCGA,1.22 ± 0.03
